# Laboratory results published in the supplement of paper PMC4466140.
# Biological target: CaNbp2
# Experiment: SPOT peptide array binding signal intensity (averaged, normalized) (arbitrary units (background-subtracted, floor 0; scale differs between SH3 domains)); higher = stronger binding of the SH3 domain to the peptide
# Procedure: (§1)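 GST-tagged SH3 domains from S. cerevisiae (Sc), A. gossypii (Ag), C. albicans (Ca) and S. pombe (Sp) were incubated at 10 ug/ml overnight at 4 C on cellulose SPOT membranes carrying 292 synthetic 15-mer peptides mined from the S. cerevisiae proteome (cysteines replaced by serines). Binding was detected with anti-GST antibody, HRP secondary and chemiluminescence, quantified with Genespotter, and reported as normalized spot intensities averaged over biological replicates.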
row,Binder,SPOT peptide array binding signal intensity
1,YRRKSIPFAPHQITA,161

# Biological target: CaRvs167
# Experiment: as above
# Procedure: as §1
row,Binder,SPOT peptide array binding signal intensity
1,YRRKSIPFAPHQITA,15.7

# Biological target: CaRvs167-3
# Experiment: as above
# Procedure: as §1
row,Binder,SPOT peptide array binding signal intensity
1,YRRKSIPFAPHQITA,18.5

# Biological target: CaSho1
# Experiment: as above
# Procedure: as §1
row,Binder,SPOT peptide array binding signal intensity
1,YRRKSIPFAPHQITA,70

# Biological target: CaSla1-D1-D2
# Experiment: as above
# Procedure: as §1
row,Binder,SPOT peptide array binding signal intensity
1,YRRKSIPFAPHQITA,118

# Biological target: CaSla1-D3
# Experiment: as above
# Procedure: as §1
row,Binder,SPOT peptide array binding signal intensity
1,YRRKSIPFAPHQITA,2.5

# Biological target: ScAbp1
# Experiment: as above
# Procedure: as §1
row,Binder,SPOT peptide array binding signal intensity
1,YRRKSIPFAPHQITA,53

# Biological target: ScBbc1
# Experiment: as above
# Procedure: as §1
row,Binder,SPOT peptide array binding signal intensity
1,YRRKSIPFAPHQITA,9.25

# Biological target: ScBem1-D1
# Experiment: as above
# Procedure: as §1
row,Binder,SPOT peptide array binding signal intensity
1,YRRKSIPFAPHQITA,29.5

# Biological target: ScBzz1-D1
# Experiment: as above
# Procedure: as §1
row,Binder,SPOT peptide array binding signal intensity
1,YRRKSIPFAPHQITA,66

# Biological target: ScBzz1-D2
# Experiment: as above
# Procedure: as §1
row,Binder,SPOT peptide array binding signal intensity
1,YRRKSIPFAPHQITA,90

# Biological target: ScCyk3
# Experiment: as above
# Procedure: as §1
row,Binder,SPOT peptide array binding signal intensity
1,YRRKSIPFAPHQITA,10

# Biological target: ScFus1
# Experiment: as above
# Procedure: as §1
row,Binder,SPOT peptide array binding signal intensity
1,YRRKSIPFAPHQITA,89

# Biological target: ScHof1
# Experiment: as above
# Procedure: as §1
row,Binder,SPOT peptide array binding signal intensity
1,YRRKSIPFAPHQITA,3.5

# Biological target: ScHse1
# Experiment: as above
# Procedure: as §1
row,Binder,SPOT peptide array binding signal intensity
1,YRRKSIPFAPHQITA,380

# Biological target: ScLsb1
# Experiment: as above
# Procedure: as §1
row,Binder,SPOT peptide array binding signal intensity
1,YRRKSIPFAPHQITA,0.25

# Biological target: ScLsb2
# Experiment: as above
# Procedure: as §1
row,Binder,SPOT peptide array binding signal intensity
1,YRRKSIPFAPHQITA,25

# Biological target: ScLsb3
# Experiment: as above
# Procedure: as §1
row,Binder,SPOT peptide array binding signal intensity
1,YRRKSIPFAPHQITA,20

# Biological target: ScLsb4
# Experiment: as above
# Procedure: as §1
row,Binder,SPOT peptide array binding signal intensity
1,YRRKSIPFAPHQITA,6

# Biological target: ScMyo3
# Experiment: as above
# Procedure: as §1
row,Binder,SPOT peptide array binding signal intensity
1,YRRKSIPFAPHQITA,0.5

# Biological target: ScMyo5
# Experiment: as above
# Procedure: as §1
row,Binder,SPOT peptide array binding signal intensity
1,YRRKSIPFAPHQITA,6

# Biological target: ScNbp2
# Experiment: as above
# Procedure: as §1
row,Binder,SPOT peptide array binding signal intensity
1,YRRKSIPFAPHQITA,160

# Biological target: ScPex13
# Experiment: as above
# Procedure: as §1
row,Binder,SPOT peptide array binding signal intensity
1,YRRKSIPFAPHQITA,185

# Biological target: ScRvs167
# Experiment: as above
# Procedure: as §1
row,Binder,SPOT peptide array binding signal intensity
1,YRRKSIPFAPHQITA,33.3

# Biological target: ScSho1
# Experiment: as above
# Procedure: as §1
row,Binder,SPOT peptide array binding signal intensity
1,YRRKSIPFAPHQITA,145

# Biological target: ScSla1-D1-D2
# Experiment: as above
# Procedure: as §1
row,Binder,SPOT peptide array binding signal intensity
1,YRRKSIPFAPHQITA,166

# Biological target: ScSla1-D3
# Experiment: as above
# Procedure: as §1
row,Binder,SPOT peptide array binding signal intensity
1,YRRKSIPFAPHQITA,4.25

# Biological target: SpAbp1-D1
# Experiment: as above
# Procedure: as §1
row,Binder,SPOT peptide array binding signal intensity
1,YRRKSIPFAPHQITA,99

# Biological target: SpBbc1
# Experiment: as above
# Procedure: as §1
row,Binder,SPOT peptide array binding signal intensity
1,YRRKSIPFAPHQITA,2

# Biological target: SpBzz1-D1
# Experiment: as above
# Procedure: as §1
row,Binder,SPOT peptide array binding signal intensity
1,YRRKSIPFAPHQITA,189

# Biological target: SpBzz1-D2
# Experiment: as above
# Procedure: as §1
row,Binder,SPOT peptide array binding signal intensity
1,YRRKSIPFAPHQITA,0.5

# Biological target: SpCyk3
# Experiment: as above
# Procedure: as §1
row,Binder,SPOT peptide array binding signal intensity
1,YRRKSIPFAPHQITA,≤ 0

# Biological target: SpHof1
# Experiment: as above
# Procedure: as §1
row,Binder,SPOT peptide array binding signal intensity
1,YRRKSIPFAPHQITA,25.8

# Biological target: SpHof1-2
# Experiment: as above
# Procedure: as §1
row,Binder,SPOT peptide array binding signal intensity
1,YRRKSIPFAPHQITA,1.5

# Biological target: SpHof1-3
# Experiment: as above
# Procedure: as §1
row,Binder,SPOT peptide array binding signal intensity
1,YRRKSIPFAPHQITA,106

# Biological target: SpHse1
# Experiment: as above
# Procedure: as §1
row,Binder,SPOT peptide array binding signal intensity
1,YRRKSIPFAPHQITA,88.2

# Biological target: SpLsb1
# Experiment: as above
# Procedure: as §1
row,Binder,SPOT peptide array binding signal intensity
1,YRRKSIPFAPHQITA,4.5

# Biological target: SpLsb4
# Experiment: as above
# Procedure: as §1
row,Binder,SPOT peptide array binding signal intensity
1,YRRKSIPFAPHQITA,48

# Biological target: SpMyo1
# Experiment: as above
# Procedure: as §1
row,Binder,SPOT peptide array binding signal intensity
1,YRRKSIPFAPHQITA,5.5

# Biological target: SpNbp2
# Experiment: as above
# Procedure: as §1
row,Binder,SPOT peptide array binding signal intensity
1,YRRKSIPFAPHQITA,64

# Biological target: SpPex13
# Experiment: as above
# Procedure: as §1
row,Binder,SPOT peptide array binding signal intensity
1,YRRKSIPFAPHQITA,19

# Biological target: SpRvs167
# Experiment: as above
# Procedure: as §1
row,Binder,SPOT peptide array binding signal intensity
1,YRRKSIPFAPHQITA,6.33

# Biological target: SpSla1-D1-D2
# Experiment: as above
# Procedure: as §1
row,Binder,SPOT peptide array binding signal intensity
1,YRRKSIPFAPHQITA,≤ 0

# Biological target: SpSla1-D3
# Experiment: as above
# Procedure: as §1
row,Binder,SPOT peptide array binding signal intensity
1,YRRKSIPFAPHQITA,11
